What was measured:
Settings in all cases: concentration: 1 μM, replicates: in singlicate; n = 1
AAK1 = tested on: AAK1
ABL1-nonphosphorylated = tested on: ABL1-nonphosphorylated
ABL1-phosphorylated = tested on: ABL1-phosphorylated
ABL2 = tested on: ABL2
ACVR1B = tested on: ACVR1B
ACVR1 = tested on: ACVR1
ACVR2A = tested on: ACVR2A
ACVR2B = tested on: ACVR2B
ACVRL1 = tested on: ACVRL1
ADCK3 = tested on: T1, ADCK3
T1 construct: gene CABC1

ADCK4 = tested on: ADCK4
AKT1 = tested on: AKT1
AKT2 = tested on: AKT2
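Note: KINOMEscan kinase panel screen.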

Compound | %Inh (AAK1) | %Inh (ABL1-nonphosphorylated) | %Inh (ABL1-phosphorylated) | %Inh (ABL2) | %Inh (ACVR1B) | %Inh (ACVR1) | %Inh (ACVR2A) | %Inh (ACVR2B) | %Inh (ACVRL1) | %Inh (ADCK3) | %Inh (ADCK4) | %Inh (AKT1) | %Inh (AKT2)
OCCOCCn1ccc2ncnc(Nc3ccc(Oc4cccc(Cl)c4)c(Cl)c3)c21 | 0% | 24% | 0% | 0% | 0% | 0% | 8% | 0% | 0% | 2% | 0% | 0% | 0%
CN1c2ccc(-c3ccc(C(=O)NCCO)cc3)cc2-c2[nH]ncc2S1(=O)=O | 54% | 33% | 15% | 7% | 0% | 22% | 0% | 2% | 0% | 0% | 3% | 11% | 0%
Fc1cccc(COc2ccc(Nc3ncnc4sc(-c5ccc[nH]5)cc34)cc2Cl)c1 [GW707818] | 0% | 0% | 0% | 0% | 2% | 9% | 5% | 16% | 4% | 1% | 24% | 0% | 7%
COC(=O)c1c(-c2ccccc2)c2cc(Cl)ccc2c(=O)n1Cc1ccc(S(C)(=O)=O)cc1 | 18% | 40% | 0% | 18% | 0% | 0% | 0% | 0% | 0% | 17% | 0% | 9% | 3%
CSc1ccc(NC2=C(c3ccccc3Cl)C(=O)NC2=O)cc1 [SB-342411] | 24% | 0% | 0% | 3% | 0% | 0% | 0% | 0% | 0% | 16% | 0% | 0% | 11%
CC(C)(C)c1ccc(-n2cnc3c(N)ncnc32)cc1 [SKF-97263] | 1% | 0% | 0% | 7% | 0% | 10% | 7% | 0% | 0% | 23% | 0% | 0% | 12%
CC(=O)Nc1n[nH]c2ncc(-c3ccccc3)cc12 [SB-548492] | 0% | 49% | 20% | 11% | 2% | 13% | 37% | 10% | 0% | 0% | 0% | 0% | 0%
COc1ccc(NC(=O)Nc2ccc(C)c(-c3ccc(C(=O)Nc4ccncc4)cc3)c2)cc1 [GSK1398475] | 2% | 0% | 2% | 12% | 0% | 43% | 0% | 0% | 0% | 19% | 34% | 0% | 0%
COC(=O)c1cccc(NC(=O)NCCNc2ccnc(Nc3ccc(F)cc3)n2)c1 [GSK1379883] | 3% | 0% | 0% | 1% | 0% | 6% | 0% | 0% | 0% | 15% | 48% | 0% | 0%
Cl.O=S(=O)(c1cccc(F)c1)c1ccc(Nc2ncnc3cc(Br)sc23)cc1Cl [GSK306886] | 16% | 0% | 0% | 0% | 0% | 18% | 0% | 0% | 7% | 11% | 22% | 0% | 3%
Nc1nccc2scc(-c3ccc4c(c3)CCN4C(=O)Cc3cc(F)ccc3F)c12 [GSK2587663] | 0% | 0% | 0% | 18% | 0% | 0% | 0% | 0% | 0% | 24% | 35% | 0% | 17%
Cc1cccc(-c2nc(Nc3ccc4[nH]nnc4c3)c3ccccc3n2)n1 [GW867587] | 0% | 78% | 47% | 0% | 0% | 0% | 0% | 0% | 0% | 0% | 8% | 5% | 0%
Nc1nc(-c2ccc3c(N)n[nH]c3c2)cc(N2CCCCC2)n1 [GSK2228768] | 53% | 0% | 0% | 12% | 0% | 0% | 0% | 0% | 0% | 0% | 6% | 0% | 0%
Fc1cccc(COc2ccc(Nc3ncnc4nn5ccccc5c34)cc2Cl)c1 [GW689066] | 0% | 0% | 0% | 1% | 0% | 0% | 0% | 0% | 0% | 5% | 42% | 0% | 3%
Fc1ccc(Nc2nccc(-c3c(-c4ccc(Cl)cc4)nn4ncccc34)n2)cc1F [GW829058] | 0% | 0% | 17% | 19% | 20% | 0% | 0% | 0% | 0% | 0% | 0% | 18% | 9%
CCC(CC)(CC)n1cnc2c(N)ncnc21 [SKF-97620] | 0% | 27% | 6% | 1% | 10% | 0% | 0% | 0% | 0% | 0% | 9% | 11% | 0%

Source: PMC5540273 (PLoS ONE, 2017)
